Source: PubChem BioAssay AID1159580 (chemical genetic matrix, 2015)
Screen size: about 5,500 compounds; about 2,000 (36%) were called active. Not shown: some 18% with an inconclusive outcome. Cut-off read from the data, not from the text of the source: active = normalized growth mostly below about 0.91 (no sharp cut-off); inconclusive = no clear call, values can overlap the other calls; inactive = mostly above about 0.92. The list shows a part of the results.

Experiment: chemical genetic growth profiling, strain panel (AID 1159580);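 note: tested at 20 µM; growth read once vehicle control cultures reached saturation at 30 °C; 1 = growth at the plate median or of vehicle wells; lower values mean less growth of the strain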
Conditions: growth OD

Measured: normalized growth

O=c1cc(-c2ccccc2)oc2cc(O)c(O)c(O)c12
inactive: S. cerevisiae deletion strains, locus YKL009W, strain mrt4, hits give low values 0.97 | S. cerevisiae deletion strains, locus YOL012C, strain htz1 0.269
active: S. cerevisiae deletion strains, locus YKL068W, hits give low values 0.855 | S. cerevisiae deletion strains, locus YKL085W, strain MDH1 (second series), hits give low values 0.84 | S. cerevisiae deletion strains, locus YKL085W, strain MDH1, hits give low values 0.84 | S. cerevisiae deletion strains, locus YKL160W, strain elf1, hits give low values 0.701 | S. cerevisiae deletion strains, locus YKL190W, strain CNB1, hits give low values 0.429 | S. cerevisiae deletion strains, locus YKR001C, strain vps1, hits give low values 0.376 | S. cerevisiae deletion strains, locus YKR026C, strain gcn3, hits give low values 0.572 | S. cerevisiae deletion strains, locus YKR091W, strain srl3, hits give low values 0.763 | S. cerevisiae deletion strains, locus YLL001W, strain dnm1, hits give low values 0.482 | S. cerevisiae deletion strains, locus YLL026W, hits give low values 0.57 | S. cerevisiae deletion strains, locus YLL041C, strain sdh2, hits give low values 0.649 | S. cerevisiae deletion strains, locus YLR027C, strain aat2, hits give low values 0.575 | S. cerevisiae deletion strains, locus YLR039C, strain RIC1, hits give low values 0.154 | S. cerevisiae deletion strains, locus YLR058C, strain SHM2, hits give low values 0.0829 | S. cerevisiae deletion strains, locus YLR102C, strain apc9, hits give low values 0.857 | S. cerevisiae deletion strains, locus YLR113W, strain HOG1, hits give low values 0.575 | S. cerevisiae deletion strains, locus YLR221C, strain rsa3, hits give low values 0.521 | S. cerevisiae deletion strains, locus YLR258W, strain gsy2, hits give low values 0.576 | S. cerevisiae deletion strains, locus YLR262C, strain YPT6 (second series), hits give low values 0.303 | S. cerevisiae deletion strains, locus YLR262C, strain YPT6, hits give low values 0.375 | S. cerevisiae deletion strains, locus YLR268W, strain sec22, hits give low values 0.176 | S. cerevisiae deletion strains, locus YLR320W, strain mms22, hits give low values 0.418 | S. cerevisiae deletion strains, locus YLR330W, strain CHS5, hits give low values 0.543 | S. cerevisiae deletion strains, locus YLR342W, strain FKS1 (second series), hits give low values 0.345 | S. cerevisiae deletion strains, locus YLR342W, strain FKS1, hits give low values 0.364 | S. cerevisiae deletion strains, locus YLR357W, strain rsc2, hits give low values 0.474 | S. cerevisiae deletion strains, locus YLR370C, strain arc18, hits give low values 0.427 | S. cerevisiae deletion strains, locus YLR371W, strain rom2, hits give low values 0.588 | S. cerevisiae deletion strains, locus YLR384C, strain iki3, hits give low values 0.327 | S. cerevisiae deletion strains, locus YLR418C, strain cdc73, hits give low values 0.303 | S. cerevisiae deletion strains, locus YML016C, strain PPZ1, hits give low values 0.399 | S. cerevisiae deletion strains, locus YML032C, strain rad52, hits give low values 0.165 | S. cerevisiae deletion strains, locus YML120C, strain ndi1, hits give low values 0.14 | S. cerevisiae deletion strains, locus YML124C, strain tub3, hits give low values 0.424 | S. cerevisiae deletion strains, locus YMR058W, strain fet3, hits give low values 0.223 | S. cerevisiae deletion strains, locus YMR078C, strain ctf18, hits give low values 0.547 | S. cerevisiae deletion strains, locus YMR125W, strain sto1, hits give low values 0.802 | S. cerevisiae deletion strains, locus YMR129W, hits give low values 0.568 | S. cerevisiae deletion strains, locus YMR205C, strain PFK2, hits give low values 0.294 | S. cerevisiae deletion strains, locus YMR223W, strain ubp8, hits give low values 0.464 | S. cerevisiae deletion strains, locus YMR231W, strain pep5, hits give low values 0.398 | S. cerevisiae deletion strains, locus YMR263W, strain SAP30, hits give low values 0.207 | S. cerevisiae deletion strains, locus YMR307W, strain GAS1, hits give low values 0.456 | S. cerevisiae deletion strains, locus YNL067W, strain RPL9B, hits give low values 0.401 | S. cerevisiae deletion strains, locus YNL071W, strain lat1, hits give low values 0.675 | S. cerevisiae deletion strains, locus YNL128W, strain TEP1, hits give low values 0.387 | S. cerevisiae deletion strains, locus YNL153C, strain GIM3, hits give low values 0.215 | S. cerevisiae deletion strains, locus YNL183C, strain NPR1, hits give low values 0.634 | S. cerevisiae deletion strains, locus YNL209W, strain ssb2, hits give low values 0.185 | S. cerevisiae deletion strains, locus YNL233W, strain BNI4, hits give low values 0.502 | S. cerevisiae deletion strains, locus YNL248C, strain rpa49, hits give low values 0.633 | S. cerevisiae deletion strains, locus YNL250W, strain rad50, hits give low values 0.76 | S. cerevisiae deletion strains, locus YNL271C, strain bni1, hits give low values 0.774 | S. cerevisiae deletion strains, locus YNL298W, strain CLA4, hits give low values 0.756 | S. cerevisiae deletion strains, locus YNL307C, strain MCK1, hits give low values 0.517 | S. cerevisiae deletion strains, locus YNL322C, strain KRE1 (second series), hits give low values 0.187 | S. cerevisiae deletion strains, locus YNL322C, strain KRE1, hits give low values 0.241 | S. cerevisiae deletion strains, locus YNR049C, strain mso1, hits give low values 0.714 | S. cerevisiae deletion strains, locus YNR052C, strain pop2, hits give low values 0.122 | S. cerevisiae deletion strains, locus YOL006C, strain TOP1, hits give low values 0.136 | S. cerevisiae deletion strains, locus YOL147C, strain pex11, hits give low values 0.187 | S. cerevisiae deletion strains, locus YOR001W, strain rrp6, hits give low values 0.325 | S. cerevisiae deletion strains, locus YOR061W, strain CKA2, hits give low values 0.545 | S. cerevisiae deletion strains, locus YOR069W, strain VPS5, hits give low values 0.617 | S. cerevisiae deletion strains, locus YOR070C, strain gyp1, hits give low values 0.782 | S. cerevisiae deletion strains, locus YOR080W, strain dia2, hits give low values 0.105 | S. cerevisiae deletion strains, locus YOR083W, strain WHI5, hits give low values 0.618 | S. cerevisiae deletion strains, locus YOR106W, strain vam3, hits give low values 0.221 | S. cerevisiae deletion strains, locus YOR136W, strain idh2, hits give low values 0.557 | S. cerevisiae deletion strains, locus YOR144C, strain elg1, hits give low values 0.202 | S. cerevisiae deletion strains, locus YOR184W, strain ser1, hits give low values 0.314 | S. cerevisiae deletion strains, locus YOR231W, strain MKK1, hits give low values 0.68 | S. cerevisiae deletion strains, locus YOR265W, strain rbl2, hits give low values 0.507 | S. cerevisiae deletion strains, locus YOR270C, strain vph1, hits give low values 0.169 | S. cerevisiae deletion strains, locus YOR290C, strain snf2, hits give low values 0.0825 | S. cerevisiae deletion strains, locus YOR316C, strain cot1, hits give low values 0.738 | S. cerevisiae deletion strains, locus YPL051W, strain arl3, hits give low values 0.328 | S. cerevisiae deletion strains, locus YPL055C, strain LGE1, hits give low values 0.443 | S. cerevisiae deletion strains, locus YPL078C, strain atp4, hits give low values 0.144 | S. cerevisiae deletion strains, locus YPL106C, strain sse1, hits give low values 0.582 | S. cerevisiae deletion strains, locus YPL240C, strain hsp82, hits give low values 0.671 | S. cerevisiae deletion strains, locus YPL241C, strain CIN2, hits give low values 0.57 | S. cerevisiae deletion strains, locus YPL256C, strain CLN2, hits give low values 0.693 | S. cerevisiae deletion strains, locus YPR119W, strain clb2, hits give low values 0.802 | S. cerevisiae deletion strains, locus YPR141C, strain kar3, hits give low values 0.849 | S. cerevisiae deletion strains, locus YPR163C, strain tif3, hits give low values 0.659 | S. cerevisiae deletion strains, locus YPR167C, strain met16, hits give low values 0.564 | S. cerevisiae deletion strains, strain wtn01, hits give low values 0.349 | S. cerevisiae strains, strain wild type, hits give low values 0.268
